PubChem BioAssay (NCATS)
Results filed as inconclusive are left out. Entries that show only a call come without a potency. Activity calls are given as the source filed them. The call rests on the fitted dose curve; in most records, active means well fitted inhibition curve with a large enough effect; inconclusive means small, poorly fitted or top-dose-only effect; inactive means flat fitted curve, though single readings scatter.

Columns and labels:
[1] = target: Glutathione peroxidase 1 (Homo sapiens) (UniProt P07203); test: Primary qHTS Assay for Inhibitors of Recombinant Selenoprotein Glutathione Peroxidase 1 (GPX1) (AID 1845191)
Chain of Glutathione peroxidase 1 (Homo sapiens) (P07203 whole entry, looked up): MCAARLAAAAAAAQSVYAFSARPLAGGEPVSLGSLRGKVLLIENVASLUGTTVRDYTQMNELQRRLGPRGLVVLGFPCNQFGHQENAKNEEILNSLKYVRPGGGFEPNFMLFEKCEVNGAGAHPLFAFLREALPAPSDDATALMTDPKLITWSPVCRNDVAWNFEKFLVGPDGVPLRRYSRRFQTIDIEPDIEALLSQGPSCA
Method in brief: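 10 nM GPX1 + cpd, 30 min RT; start w/ 1 mM GSH, 0.5 mM cumene hydroperoxide, 0.5 mM NADPH, 100 nM GR, 0.01% BSA; buffer 50 mM Tris-HCl pH 7.5, 2 mM EDTA, 150 mM NaCl; Fl 340/450, 0 & 15 min.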

[2] = target: Phospholipid hydroperoxide glutathione peroxidase GPX4 (Homo sapiens) (UniProt P36969); test: Primary qHTS Assay for Inhibitors of Recombinant Selenoprotein Glutathione Peroxidase 4 (GPX4) (AID 1845192)
Chain of Phospholipid hydroperoxide glutathione peroxidase GPX4 (Homo sapiens) (P36969 whole entry, looked up): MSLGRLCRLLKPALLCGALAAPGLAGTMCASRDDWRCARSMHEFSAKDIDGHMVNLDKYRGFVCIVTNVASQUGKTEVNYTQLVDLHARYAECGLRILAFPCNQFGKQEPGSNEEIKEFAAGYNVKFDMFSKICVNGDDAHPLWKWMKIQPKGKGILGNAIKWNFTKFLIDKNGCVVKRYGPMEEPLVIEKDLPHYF
Method in brief: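 NADPH consumption, followed by fluorescence at 340/450 nm between 0 and 15 min, reports GPX4 activity via coupled glutathione reductase (100 nM). Enzyme 200 nM was pre-exposed to compound 30 min; 0.5 mM cumene hydroperoxide and 1 mM GSH served as substrates.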
Further: nearly all actives have a fitted effect of over 65% in size.

Row | SMILES | Potency [1] | Potency [2]
1 | O=C(OCC(O)CO)c1ccccc1Nc1ccnc2c(C(F)(F)F)cccc12 (configuration not stated) | inactive | inactive
2 | C[C@H]1NCc2cc(-c3ccc4c(=O)c(C(=O)O)cn(C5CC5)c4c3OC(F)F)ccc21 | inactive | inactive
3 | O=S(=O)(O)c1ccc2nc(-c3ccccc3)[nH]c2c1 | inactive | inactive
4 | CO[C@@H]1[C@@H](O[C@@H]2O[C@H](C)[C@@H](O[C@H]3C[C@@](C)(O)[C@@H](O)[C@H](C)O3)[C@H](N(C)C)[C@H]2O)[C@@H](CC=O)C[C@@H](C)[C@@H](O[C@@H]2CC[C@H](N(C)C)[C@@H](C)O2)/C=C/C=C/C[C@@H](C)OC(=O)C[C@H]1OC(C)=O | inactive | inactive
5 | CCCCCCCCCCCCCCCC[N+](C)(C)Cc1ccccc1 | inactive | inactive
6 | CC1(C)O[C@@H]2C[C@H]3[C@@H]4C[C@H](F)C5=CC(=O)C=C[C@]5(C)[C@@]4(F)[C@@H](O)C[C@]3(C)[C@]2(C(=O)CO)O1 | inactive | inactive
7 | CNC(=O)c1cnn(-c2nc(N)c3ncn([C@@H]4O[C@H](CO)[C@@H](O)[C@H]4O)c3n2)c1 | inactive | inactive
8 | CC(=O)N(c1onc(C)c1C)S(=O)(=O)c1ccc(N)cc1 | inactive | inactive
9 | Cc1nc(C2CCCCC2)c(-c2ccc(S(N)(=O)=O)c(F)c2)o1 | inactive | inactive
10 | O=C(O)c1ccccc1S | inactive | inactive
11 | CC1(C)O[C@@H]2C[C@H]3[C@@H]4CCC5=CC(=O)C=C[C@]5(C)[C@@]4(F)[C@@H](O)C[C@]3(C)[C@]2(C(=O)CO)O1 | inactive | inactive
